# “And” between values parts separate entries of the source, which are not always exact repeats. Equal entries are not always repeated.
# Biological target: C-X-C chemokine receptor type 6 (Homo sapiens) (UniProt O00574)
# Test: apelin receptor (APJ) antagonists, SAR follow-up, counter-screen for CXCR6 antagonist project, cell-based, beta-arrestin, DiscoveRx, panel, CHO-K1 (AID 651598)
# Conditions: CHO-K1 PathHunter beta-arrestin luminescence, antagonist mode; run 1, at 80 µM (top of the series)
# C-X-C chemokine receptor type 6 (Homo sapiens), sequence (O00574 whole entry, looked up): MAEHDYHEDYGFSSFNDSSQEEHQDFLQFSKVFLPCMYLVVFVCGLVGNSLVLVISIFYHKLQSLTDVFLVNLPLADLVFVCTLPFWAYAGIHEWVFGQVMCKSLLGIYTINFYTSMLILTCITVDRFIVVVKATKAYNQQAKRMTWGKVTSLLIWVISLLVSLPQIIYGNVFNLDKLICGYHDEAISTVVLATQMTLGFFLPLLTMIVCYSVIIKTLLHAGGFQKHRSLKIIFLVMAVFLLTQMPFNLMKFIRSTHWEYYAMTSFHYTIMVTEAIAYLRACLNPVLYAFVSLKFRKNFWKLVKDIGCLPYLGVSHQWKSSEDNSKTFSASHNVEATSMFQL
row,SMILES,inhibition
1,COc1cc(C(=O)NC2CCN(CC(=O)Nc3ccccc3)CC2)cc(OC)c1OC,4.26%
2,COc1cc(C(=O)NC2CC3CCCC(C2)N3CC(=O)Nc2ccccc2)cc(OC)c1OC (stereo not drawn),89.3% and 49.6% and 26.4%
3,COc1cc(C(=O)NC2CC3CCC(C2)N3CC(=O)Nc2ccccc2)cc(OC)c1OC (stereo not drawn),59.5% and 13.9%

# — PubChem BioAssay AID651598 (Sanford-Burnham Center for Chemical Genomics, 2012)
